Inconclusive results are not listed. Calls of active or inactive are those of the source. Calls come from the whole dose curve; as a rule, active = well fitted curve in the direction sought with a large enough effect; inconclusive = small, poorly fitted or top-dose-only effect, or another doubt; inactive = no such curve, though single readings can be large; an effect the other way counts as inactive or inconclusive.
Key:
[1] = biological target: Glutathione peroxidase 1 (Homo sapiens) (UniProt P07203); test: Primary qHTS Assay for Inhibitors of Recombinant Selenoprotein Glutathione Peroxidase 1 (GPX1) (AID 1845191); note: nearly all actives have a fitted effect of over 65% in size; note: potency is the fitted concentration of half-maximal effect; for activity, negative = inhibition: % is set by controls: 0 for no effect and ±100 for the full control effect
Chain of Glutathione peroxidase 1 (Homo sapiens) (P07203 whole entry, looked up): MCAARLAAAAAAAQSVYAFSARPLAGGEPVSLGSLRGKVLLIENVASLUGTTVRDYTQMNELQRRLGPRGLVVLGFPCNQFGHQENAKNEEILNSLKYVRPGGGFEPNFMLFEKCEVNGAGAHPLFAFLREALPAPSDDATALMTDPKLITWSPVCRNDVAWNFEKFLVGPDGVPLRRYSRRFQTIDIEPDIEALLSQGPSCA
Summary of the method: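 NADPH consumption tracked by fluorescence at 340/450 nm between t=0 and t=15 min, room temperature. Final mix: 10 nM GPX1, 100 nM glutathione reductase, 1 mM GSH, 0.5 mM NADPH, 0.5 mM cumene hydroperoxide, 0.01% BSA; 30 min compound–enzyme preincubation.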

[2] = biological target: Phospholipid hydroperoxide glutathione peroxidase GPX4 (Homo sapiens) (UniProt P36969); test: Primary qHTS Assay for Inhibitors of Recombinant Selenoprotein Glutathione Peroxidase 4 (GPX4) (AID 1845192); note: nearly all actives have a fitted effect of over 65% in size; note: potency is the fitted concentration of half-maximal effect; for activity change, negative = inhibition: series mostly up to about 50 µM; % is set by controls: 0 for no effect and ±100 for the full control effect
Chain of Phospholipid hydroperoxide glutathione peroxidase GPX4 (Homo sapiens) (P36969 whole entry, looked up): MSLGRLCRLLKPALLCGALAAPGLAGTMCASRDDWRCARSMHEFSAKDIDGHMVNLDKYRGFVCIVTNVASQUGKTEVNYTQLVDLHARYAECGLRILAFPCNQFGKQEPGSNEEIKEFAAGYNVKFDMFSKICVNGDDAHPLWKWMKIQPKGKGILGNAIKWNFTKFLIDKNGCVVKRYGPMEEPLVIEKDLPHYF
Summary of the method: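 NADPH consumption followed by fluorescence at 340/450 nm, t=0 and after 15 min at room temperature. Reaction started with cumene hydroperoxide (0.5 mM final) after 30 min compound–GPX4 preincubation; final 200 nM GPX4, 100 nM GR, 1 mM GSH, 0.5 mM NADPH.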

[3] = biological target: Luciferin 4-monooxygenase (Photinus pyralis) (UniProt P08659); test: Primary firefly luciferase (FLuc) qHTS assay for identification of artifact compounds. (AID 1845220); note: nearly all actives have a fitted effect of over 60% in size; note: potency is the fitted concentration of half-maximal effect;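 for activity change, negative = inhibition: series mostly up to about 54 µM; plate controls were DMSO vehicle for no effect and no enzyme for full effect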
Summary of the method: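 Cell-free, 1536-well qHTS. Buffer pH 7.6 with 0.01% Tween-20 and 0.05% BSA; 10 uM D-luciferin, 10 uM ATP; 10 nM P. pyralis luciferase; luminescence after 5 min.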

[4] = Primary fluorescence-based thiol-reactive (MSTI) qHTS assay for identification of artifact compounds. (AID 1845221); note: nearly all actives have a fitted effect of over 65% in size; note: potency is the fitted concentration of half-maximal effect
Summary of the method: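 In PBS pH 7.4 with 2% DMSO, each compound met 4 uM MSTI for one hour at ambient temperature, shielded from light, before fluorescence detection.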

[5] = tested on: Nanoluciferase (engineered Oplophorus gracilirostris luciferase); test: Primary Nanoluciferase (NLuc) qHTS assay for identification of artifact compounds. (AID 1845222);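 note: series mostly up to about 54 µM; 0% = DMSO and -100% = no enzyme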
Summary of the method: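 Compounds are pinned into diluted (1:55) conditioned medium of NLuc-expressing S16 cells and held 15 min at room temperature protected from light. Nano-Glo substrate follows, and luminescence is read 5 min later.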

[6] = Primary redox qHTS assay for identification of artifact compounds. (AID 1845223);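 note: 0% = DMSO and 100% = reference compound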
Summary of the method: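 Redox-cycling detection via DTT (250 uM final) oxidation coupled to Amplex Red (25 uM)/HRP (250 mU/mL) in HBSS. 15 min preincubation plus 30 min after DTT, room temperature. Ex/Em 525/598 nm; 4-parameter Hill fit against DMSO and 10 uM DA3003.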

COc1cc(C(=O)OC(COCCC(C)C)CN2CCOCC2)cc(OC)c1OC (stereo not given)
inactive: Potency [1] | Potency [2] | Potency [3] | Potency [4] | Potency [5] | outcome [6]

CCCN(CCC)C(=O)C(CCC(=O)OCCCN1CCN(CCOC(=O)Cc2c(C)n(C(=O)c3ccc(Cl)cc3)c3ccc(OC)cc23)CC1)NC(=O)c1ccccc1 (stereo not given)
inactive: Potency [1] | Potency [2] | Potency [3] | Potency [4] | Potency [5] | outcome [6]

O=[N+]([O-])c1nccn1CO[C@@H](CO)[C@H](O)CO
inactive: Potency [1] | Potency [2] | Potency [3] | Potency [4] | Potency [5] | outcome [6]

CCCCCCCCCCCCCCCC[N+](C)(C)Cc1ccccc1
inactive: Potency [1] | Potency [2]

CCOc1ccc(NS(=O)(=O)c2ccc(N)cc2)nn1
inactive: Potency [1] | Potency [2]

OCCOCCN1CCN(C(c2ccccc2)c2ccc(Cl)cc2)CC1 (stereo not given)
inactive: Potency [1] | Potency [2]

Cc1oc(=O)oc1COC(=O)[C@@H]1N2C(=O)[C@@H](NC(=O)[C@H](N)c3ccccc3)[C@H]2SC1(C)C
inactive: Potency [1] | Potency [2]

CC(=O)[C@H]1CC[C@H]2[C@@H]3C=CC4=CC(=O)CC[C@@]4(C)[C@@H]3CC[C@]12C
inactive: Potency [1] | Potency [2] | Potency [3] | Potency [4] | Potency [5] | outcome [6]

CCC1=C[C@@H]2CN(C1)Cc1c([nH]c3ccccc13)[C@@](C(=O)OC)(c1cc3c(cc1OC)N(C)[C@H]1[C@@](O)(C(=O)OC)[C@H](OC(C)=O)[C@]4(CC)C=CCN5CC[C@]31[C@@H]54)C2
inactive: Potency [1] | Potency [2]

OC1(c2ccc(Cl)c(C(F)(F)F)c2)CCN(CCCC(c2ccc(F)cc2)c2ccc(F)cc2)CC1
inactive: Potency [1] | Potency [2] | Potency [3] | Potency [4] | outcome [6]

C[C@@H](C1=C(CCN(C)C)Cc2ccccc21)c1ccccn1
inactive: Potency [1] | Potency [2]

CCO[C@H](Cc1ccc(OCCc2ccc(OS(C)(=O)=O)cc2)cc1)C(=O)O
inactive: Potency [1] | Potency [2]

CC(=O)O[C@@H]1CC2C3CCc4cc(OC(=O)c5ccccc5)ccc4C3CCC2(C)[C@H]1OC(C)=O (stereo not given in full)
inactive: Potency [1] | Potency [2]

CCN1C(=O)c2ccccc2C1Nc1ccc(OCCN2CCCCC2)cc1 (stereo not given)
inactive: Potency [1] | Potency [2] | Potency [3] | Potency [4] | Potency [5] | outcome [6]

NCC[C@H](O)C(=O)N[C@@H]1C[C@H](N)[C@@H](O[C@H]2O[C@H](CN)[C@@H](O)[C@H](O)[C@@H]2O)[C@H](O)[C@@H]1O[C@H]1O[C@H](CO)[C@@H](O)[C@H](N)[C@@H]1O
inactive: activity, negative = inhibition [1] -13.8% [at 0.4 µM] | activity change, negative = inhibition [2] -16.2% [at 0.409 µM]

CC(=O)Nc1ccc(S(=O)(=O)Nc2cc(C)on2)cc1
inactive: Potency [1] | Potency [2]

Nc1c(I)cc(I)c(C(=O)N(CCC(=O)O)c2ccccc2)c1I
inactive: Potency [1] | Potency [2]

O=C1NC2CCCCN2C12CCN(CCCN1c3ccccc3CCc3ccc(Cl)cc31)CC2 (stereo not given)
inactive: Potency [1] | Potency [2] | Potency [3] | Potency [4]

CC(=O)Oc1ccc(C2(c3ccc(OC(C)=O)cc3)Oc3ccccc3NC2=O)cc1
inactive: Potency [1] | Potency [2] | Potency [3] | Potency [4] | outcome [6]

CCCCCCOC(=O)NC(=N)c1ccc(NCc2nc3cc(C(=O)N(CCC(=O)OCC)c4ccccn4)ccc3n2C)cc1
inactive: Potency [1] | Potency [2]

CN1[C@@H]2CC[C@H]1CC(NC(=O)n1c(=O)[nH]c3ccccc31)C2 (stereo not given in full)
inactive: Potency [1] | Potency [2] | Potency [3] | Potency [4] | Potency [5] | outcome [6]

COc1ccc2c(c1)c(CC(=O)OC/C=C(\C)CC/C=C(\C)CCC=C(C)C)c(C)n2C(=O)c1ccc(Cl)cc1
inactive: Potency [1] | Potency [2]

C[C@H]1C[C@@H]2[C@H]([C@@H](O)C[C@@]3(C)[C@H]2CC[C@]3(O)C(=O)CO)[C@@]2(C)C=CC(=O)C=C12
inactive: Potency [1] | Potency [2]

CCOC(=O)Cn1cccc1-c1nc(-c2ccc(OC)cc2)c(-c2ccc(OC)cc2)s1
inactive: Potency [1] | Potency [2] | Potency [3] | Potency [4] | outcome [6]

O=C(O)CNC(=O)CNC(=O)CNC(=O)CSC(=O)c1ccccc1
inactive: Potency [1] | Potency [2] | Potency [3] | Potency [4] | Potency [5] | outcome [6]

Brc1ccc([C@H]2CN3CCSC3=N2)cc1
inactive: Potency [1] | Potency [2] | Potency [3] | Potency [4] | Potency [5] | outcome [6]

O=C(NN1CCCC1)NS(=O)(=O)c1ccc(Cl)cc1
inactive: Potency [1] | Potency [2] | Potency [3] | Potency [4] | outcome [6]

C[N+]1(CC2COC(c3ccccc3)(c3ccccc3)O2)CCCCC1 (stereo not given)
inactive: Potency [1] | Potency [2] | Potency [3] | Potency [4] | outcome [6]

O=C(O)Cc1ccccc1Oc1ccc(Cl)cc1Cl
inactive: Potency [1] | Potency [2] | Potency [3] | Potency [4] | outcome [6]

CCN(CC)CCOc1ccc(/C(=C(\Cl)c2ccccc2)c2ccccc2)cc1
inactive: Potency [1] | Potency [2] | Potency [3] | Potency [4] | outcome [6]

CN(C)C(=O)CNC(=O)Cc1ccccc1
inactive: Potency [1] | Potency [2] | Potency [3] | Potency [4] | outcome [6]

CC(=O)O[C@@H]1C(=O)O[C@@H]2[C@H]1OC(=O)[C@@H]2OC(C)=O
inactive: Potency [1] | Potency [2] | Potency [3] | Potency [4] | outcome [6]

O=C1[C@@H]2[C@H]3CC[C@H](C3)[C@@H]2C(=O)N1CCCCN1CCN(c2ncccn2)CC1
inactive: Potency [1] | Potency [2] | Potency [3] | Potency [4] | outcome [6]

CC(C(=O)O)c1ccc(/C=C2\CCCCC2=O)cc1 (stereo not given)
active: Potency [3] 23.9 µM
inactive: Potency [1] | Potency [2] | Potency [4] | outcome [6]

Cc1cccc(N(C)C(=S)Oc2ccc3c(c2)CCC3)c1
inactive: Potency [1] | Potency [2] | Potency [3] | Potency [4] | outcome [6]

Nc1ncnc2nc[nH]c12
inactive: Potency [2]

COc1cc(NS(=O)(=O)c2ccc(N)cc2)nc(C)n1
inactive: Potency [1] | Potency [2] | Potency [3] | Potency [4] | outcome [6]

CC[N+](CC)(CC)CCOC(=O)C(C1CCCC1)C1CCCC1
inactive: Potency [2]

CC1CN(c2cc3c(cc2F)c(=O)c(C(=O)O)cn3-c2ccc(F)cc2F)CCN1 (stereo not given)
inactive: Potency [2] | Potency [3] | Potency [4] | Potency [5] | outcome [6]

CCCCNc1ccc(C(=O)OCCN(CC)CC)cc1
inactive: Potency [1] | Potency [2] | Potency [3] | Potency [4] | outcome [6]

CC(=O)OCC(=O)Nc1cc(C#N)cc(NC(=O)COC(C)=O)c1Cl
inactive: Potency [1] | Potency [2] | Potency [3] | Potency [4] | outcome [6]

O=C(O)[C@H](O)[C@@H](O)[C@H](O[C@@H]1O[C@H](CO)[C@H](O)[C@H](O)[C@H]1O)[C@H](O)CO
inactive: Potency [2]

CN(CC1(C)CCCO1)S(=O)(=O)c1ccc(Cl)c(S(N)(=O)=O)c1 (stereo not given)
inactive: Potency [1] | Potency [2] | Potency [3] | Potency [4] | outcome [6]

CCc1cc(S(=O)(=O)O)c2cc(C(C)C)cccc1-2
inactive: Potency [1] | Potency [2] | Potency [3] | outcome [6]
active: Potency [4] 844 nM

CC(C)(C)c1nnc(NS(=O)(=O)c2ccccc2)s1
inactive: Potency [1] | Potency [2] | Potency [3] | Potency [4] | outcome [6]

CO/N=C(/C(=O)N[C@@H]1C(=O)N2C(C(=O)O)=C(Cn3nnc(C)n3)CS[C@H]12)c1csc(N)n1
active: Potency [1] 14.3 µM
inactive: Potency [2] | Potency [3] | Potency [4] | outcome [6]

Nc1c(NC/C=C\COc2cc(CN3CCCCC3)ccn2)c(=O)c1=O
inactive: Potency [1] | Potency [3] | Potency [4] | Potency [5] | outcome [6]

C[C@H](CN1CCCC1)C(=O)c1ccc(C(F)(F)F)cc1
inactive: Potency [1] | Potency [2] | Potency [3] | Potency [4] | outcome [6]

CC1CC(=O)NN=C1c1ccc(NCC(C)(C)NCC(O)COc2cc(Cl)ccc2C#N)cc1 (stereo not given)
inactive: Potency [3] | outcome [6]

COC(=O)C1=C(C)NC(COC(N)=O)=C(C(=O)OC(C)C)C1c1cccc(Cl)c1Cl (stereo not given)
inactive: Potency [1] | Potency [2] | Potency [3] | Potency [4] | outcome [6]

Cn1cc(S(C)=O)c(=O)c2ccc(F)cc21 (stereo not given)
inactive: Potency [1] | Potency [2] | Potency [3] | Potency [4] | outcome [6]

CCC(C(=O)NC(=O)NC(C)=O)c1ccccc1 (stereo not given)
inactive: Potency [1] | Potency [2] | Potency [3] | Potency [4] | outcome [6]

CC[C@@]1(O)C(=O)OCc2c1cc1n(c2=O)Cc2c-1nc1ccccc1c2/C=N/OC(C)(C)C
active: Potency [2] 12.6 µM

CC[N+]1(CC)CCC(=C(c2ccccc2)c2ccccc2)C1C (stereo not given)
inactive: Potency [1] | Potency [2] | Potency [3] | Potency [4] | outcome [6]

CCN1CCN(c2cc(-c3ccc(F)cc3)c3c(n2)CCCCCC3)CC1
inactive: Potency [1] | Potency [2] | Potency [3] | Potency [4] | outcome [6]

CCCCCOc1ccc(C2SC(=O)NC2=O)cc1OCC (stereo not given)
inactive: Potency [3] | Potency [4] | outcome [6]
active: Potency [2] 22.4 µM

CC1c2ccccc2CN1NC(=O)c1ccc(Cl)c(S(N)(=O)=O)c1 (stereo not given)
inactive: Potency [1] | Potency [2] | Potency [3] | Potency [4] | outcome [6]

C=CCOc1cc(Cl)ccc1C(=O)NCCN(CC)CC
inactive: Potency [1] | Potency [2] | Potency [3] | Potency [4] | outcome [6]

O=C1CC[C@H](C(=O)N2CCCCC2)N1
inactive: Potency [1] | Potency [2] | Potency [3] | Potency [4] | outcome [6]

CCOC(=O)c1ccc(NC(=O)CN2CCCCC2)cc1
inactive: Potency [1] | Potency [2] | Potency [3] | Potency [4] | outcome [6]

CC(C(O)c1ccccc1)N(C)CCOC(c1ccccc1)c1ccccc1 (stereo not given)
inactive: Potency [1] | Potency [2] | Potency [3] | Potency [4] | outcome [6]

O=C(CCCCCCCCC#CI)Oc1ccccc1
inactive: Potency [1] | Potency [2] | Potency [3] | Potency [4] | outcome [6]

CCNC(=O)NCCCOc1cccc(CN2CCCCC2)c1
inactive: Potency [1] | Potency [2] | Potency [3] | Potency [4] | outcome [6]

Source: PubChem BioAssay (NCATS)
